Each structure is given as a SMILES string.

The test system of assay [1] is Human papillomavirus type 1a protein E7 (residues 44-93). Briefly: small molecules binding HPV E7 44-93 – biochemical, small-molecule microarray, residues 44-93, 635 nm fluorescence, primary screen (AID 1108).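 Also: E7 fragment applied at 1 µg/mL in TBST for 1 h at 4 C; score combines spot fluorescence with its signal to noise ratio.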 The settings on record: fluorescence 635 nm, higher = more signal.
Assay [2] can be described thus: hepatitis C replication reporter changes, two-sided – Huh7 cells, luciferase reporter, HCV replication inhibitor project, primary screen (AID 1109).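 Also: huh7 hepatoma cells harbouring a luciferase neomycin HCV replicon reporter; luciferase luminescence as measure of HCV replicon replication; test concentration not given here.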 The conditions noted are these: Huh7 HCV replicon luciferase reporter, 48 h; higher = more signal. For orientation: Reporter assays use an easily measured gene product as a stand-in for the process of interest.
For assay [3], the target named is Left-right determination factor 2 (Homo sapiens) (UniProt O00292). Briefly: small molecules binding LEFTY2 protein – biochemical, small-molecule microarray, 635 nm fluorescence scan, primary screen (AID 1110). The settings on record: higher = more signal.
Assay [4] addresses Calmodulin-1 (Homo sapiens) (UniProt P0DP23). Briefly: small molecules binding calmodulin-1 with EGTA – biochemical, small-molecule microarray, Cy5-labelled CALM1, profiling panel (AID 1111).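 Also: labelled calmodulin applied in Tris saline Tween buffer holding calcium plus EGTA and DTT.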 The conditions noted are these: Cy5-CALM1 binding fluorescence, higher = more signal.
For assay [5] the target is unchanged. Briefly: small molecules binding Ca-loaded calmodulin-1 – biochemical, small-molecule microarray, Cy5-labelled CALM1, plus calcium, artefact control for SMM control-protein annotation, profiling panel (AID 1112).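 Also: score merges spot fluorescence with signal to noise from triplicate slides.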 The settings on record: Cy5-CALM1 binding fluorescence, higher = more signal.
Assay [6] is described as follows: probe aWnt5a binding to arrayed compounds – biochemical, biotinylated probe, 635/667 nm fluorescence, primary screen (AID 1113).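 Also: score merges 667 nm fluorescence intensity with signal-to-noise per printed feature.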 The conditions noted are these: small-molecule microarray, higher = more signal.
Assay [7] is described as follows: probe aShh binding to arrayed compounds – biochemical, biotinylated probe, 635/667 nm fluorescence, primary screen (AID 1114).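 Also: probe is biotin-labelled aShh protein from a stem cell growth factor screen; measures binding of labelled protein to compounds printed on the slide; score merges feature fluorescence at 667 nm with signal-to-noise.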 The settings on record: small-molecule microarray, higher = more signal.
A short description of assay [8]: probe aNog binding to arrayed compounds – biochemical, biotinylated probe, 635/667 nm fluorescence, primary screen (AID 1115).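 Also: probe is biotinylated aNog protein used at 0.15 µg/mL for 1 h at 4 C; z-score combines 667 nm fluorescence of each spot with its signal to noise.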 The settings on record: small-molecule microarray, higher = more signal.
Assay [9] concerns the target Torsin-1A-interacting protein 1 (Homo sapiens) (UniProt Q5JTV8). Briefly: compound microarray binding of lysate hLAP1 – cell lysate, small-molecule microarray, COS7 lysate, 635/667 nm fluorescence, primary screen (AID 1116). The settings on record: 635 nm fluorescence, higher = more signal.
The target of assay [10] is Alpha-bungarotoxin (Bungarus multicinctus) (UniProt P60615). Briefly: compounds binding labelled alpha-BTX control protein – biochemical, small-molecule microarray, Alexa647 label, 635/667 nm fluorescence, artefact control for SMM control protein annotation, profiling panel (AID 1117). The conditions noted are these: alpha-BTX-A647 binding fluorescence, higher = more signal.
Chain of Alpha-bungarotoxin (Bungarus multicinctus) (P60615 whole entry, looked up): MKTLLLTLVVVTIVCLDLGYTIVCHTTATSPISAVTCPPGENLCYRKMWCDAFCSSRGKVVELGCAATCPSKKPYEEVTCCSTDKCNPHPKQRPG

Chain of Left-right determination factor 2 (Homo sapiens) (O00292 whole entry, looked up): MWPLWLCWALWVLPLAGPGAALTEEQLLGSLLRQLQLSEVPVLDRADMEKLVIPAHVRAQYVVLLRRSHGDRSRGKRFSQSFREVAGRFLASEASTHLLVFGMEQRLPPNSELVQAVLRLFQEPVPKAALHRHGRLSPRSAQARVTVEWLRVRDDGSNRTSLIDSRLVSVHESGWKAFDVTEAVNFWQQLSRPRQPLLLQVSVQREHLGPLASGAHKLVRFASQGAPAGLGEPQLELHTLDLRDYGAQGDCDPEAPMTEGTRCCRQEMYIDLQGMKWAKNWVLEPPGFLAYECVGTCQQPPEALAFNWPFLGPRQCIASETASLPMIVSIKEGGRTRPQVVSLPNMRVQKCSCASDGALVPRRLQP
Chain of Torsin-1A-interacting protein 1 (Homo sapiens) (Q5JTV8 whole entry, looked up): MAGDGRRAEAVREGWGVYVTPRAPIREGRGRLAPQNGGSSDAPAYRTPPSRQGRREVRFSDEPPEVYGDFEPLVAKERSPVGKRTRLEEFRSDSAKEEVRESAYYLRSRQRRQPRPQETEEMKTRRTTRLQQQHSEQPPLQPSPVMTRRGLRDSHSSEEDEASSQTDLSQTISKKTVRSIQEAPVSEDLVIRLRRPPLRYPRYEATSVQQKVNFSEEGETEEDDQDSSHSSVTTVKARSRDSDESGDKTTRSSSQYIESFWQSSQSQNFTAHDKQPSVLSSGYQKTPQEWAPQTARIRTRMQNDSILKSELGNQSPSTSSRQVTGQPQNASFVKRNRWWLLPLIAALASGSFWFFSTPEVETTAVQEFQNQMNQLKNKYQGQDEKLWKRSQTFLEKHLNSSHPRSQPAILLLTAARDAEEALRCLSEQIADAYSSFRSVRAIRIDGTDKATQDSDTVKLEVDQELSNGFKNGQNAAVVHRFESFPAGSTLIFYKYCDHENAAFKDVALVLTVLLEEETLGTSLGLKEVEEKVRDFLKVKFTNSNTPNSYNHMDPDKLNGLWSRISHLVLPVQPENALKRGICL

As for `CCCC=C(CCC)[C@@H](NS(=O)(=O)CC12CCC(CC1=O)C2(C)C)c1ccc(C(=O)OC)cc1` (stereo not given in full), the composite z-score in assay [1] was 1.33; in assay [3], 0.306; in assay [4], -0.057; in assay [5] it was -0.654; in [6], -0.165; in assay [7], -0.373. For the same molecule, the composite z-score in [8] is -0.289; in assay [9] it was 0.159; in assay [10] it was -0.362. In addition, the z-score in assay [2] is -0.197.

With `COc1cc2c(cc1O)C(c1cccs1)N(Cc1cc3c(cc1Br)OCO3)CC2` (stereo not given), the composite z-score is 1.48 in [1]; 0.236 in assay [3]; 1.88 in [4]; 0.602 in assay [5]; -0.0286 in assay [6]; 0.23 in [7]. The figures for the composite z-score in [8], in assay [9] and in assay [10] were 1.03, 1.14 and 2.08, respectively. In addition, in assay [2], the z-score is -2.05.

As to `CCCC=C(CCC)[C@@H](NC(=O)c1cccs1)c1ccc(C(=O)OC)cc1`, the composite z-score in assay [1] is 0.805; in [3], 0.698; in [4], 0.318; in [5], -0.276; in assay [6], 1.34; in assay [7], 2.03. The results for the composite z-score in assay [8], in assay [9] and in assay [10] were 2.91, 0.406 and 0.159, respectively. Also, the z-score in assay [2] was -0.122.

Turning to `CCOC(=O)C[C@H]1[C@H](OC(=O)c2ccc(-c3ccccc3)cc2)[C@@H](NC(=O)CC(C)C)c2cc(OCCCO)ccc2N1C(=O)c1ccc2ccccc2n1`, the composite z-score in assay [1] was 0.903; in [3], 0.218; in [4], 0.326; in [5] it was -0.631; in assay [6] it was -0.0678; in assay [7], 0.0723. Also, the results for the composite z-score in [8], in assay [9] and in [10] were 0.39, -0.289 and 0.0623, respectively. The same molecule yielded a z-score in assay [2] of -1.3.

On to `O=C1C2C=CC(C(O)c3ccco3)N(Nc3ccccc3F)C2C(=O)N1c1ccccc1` (stereo not given), for which the composite z-score in [1] is 0.761; in assay [3], -0.46; in assay [4], 0.175; in assay [5] it was -0.0085; in [6] it was 0.115; in assay [7], 0.184. Also, the results for the composite z-score in [8], in [9] and in [10] were 0.742, 0.942 and 0.25, respectively. This molecule also registered a z-score in assay [2] of -0.137.

Consider `NCCCCCCNC(=O)[C@@H]1C[C@@H]2C(=O)N[C@@H](CCCCN)C(=O)N2[C@@H]1c1ccc(O)cc1`, for which the composite z-score in assay [1] was 1.31; in assay [3], 0.642; in assay [4], -0.301; in assay [5], 0.0301; in assay [6], -0.172; in assay [7], 0.12. Also, the results for the composite z-score in assay [8], in assay [9] and in [10] were -0.0087, 1.66 and -1.03, respectively. In assay [2], the z-score is -0.31.

`CC(C)N1C(=O)c2ccccc2[C@@H](C(=O)NCCN2CCOCC2)[C@@H]1c1ccc(CO)cc1`: the composite z-score in assay [1] was 0.0391; in assay [3], -2.07; in assay [4], -0.346; in assay [5] it was 0.603; in assay [6], -0.256; in assay [7] it was -0.221. In addition, the composite z-score in [8] was -0.321; in assay [9], -0.171; in assay [10] it was -1.25. The z-score in assay [2] was -0.476.

Regarding `CCCN1C(=O)[C@]2(Cc3ccccc31)N=C(c1ccc(OCCCO)cc1)O[C@@H]2c1ccccc1`, the composite z-score in [1] was 1.42; in assay [3], -0.148; in [4] it was 1.98; in [5] it was -0.317; in assay [6] it was 0.0427; in assay [7], 1.17. The composite z-score turned out to be 0.401 in [8], 0.414 in assay [9] and 1.28 in assay [10]. Moreover, in [2], the z-score is -3.29.

`Cc1ccc(S[C@]2(C(=O)NC(C)C)CC(=O)N(Cc3cc(C(F)(F)F)cc(C(F)(F)F)c3)[C@@H]2c2ccc(CO)cc2)cc1`: the composite z-score is -0.411 in assay [1]; -1.76 in [3]; -0.491 in assay [4]; 0.0262 in [5]; 0.0857 in assay [6]; -0.393 in assay [7]. Further, the composite z-score in assay [8] is -0.143; in assay [9] it was 0.0702; in assay [10] it was 0.26. The z-score in assay [2] is -0.343.

Take `CCCCC(O)C1C=CC2C(=O)N(C)C(=O)C2N1N(c1ccccc1)c1ccccc1` (stereo not given): the composite z-score was 0.447 in assay [1]; 0.186 in assay [3]; 2.06 in [4]; 0.766 in assay [5]; -0.0161 in [6]; 0.393 in assay [7]. In addition, the composite z-score in assay [8] worked out at 1.53; in [9], 1.41; in [10], 1.8. For the same molecule, in assay [2], the z-score is -0.991.

Take `[N-]=[N+]=NCc1ccccc1[C@@H]1OC(c2ccc(OCCCO)cc2)=N[C@]1(CCS(=O)(=O)c1ccccc1)C(=O)O`: the composite z-score in [1] was 1.31; in assay [3], -0.151; in assay [4] it was 0.678; in assay [5] it was 0.0892; in [6], 0.0487; in assay [7], 0.0469. The composite z-score is 0.592 in [8], 0.953 in assay [9] and 1.17 in assay [10]. For the same molecule, the z-score in [2] came to 1.1.

On to `CCCCCCc1nc(Cc2cc(OC)c(OC)c(OC)c2)cc2c1[Si](C(C)C)(C(C)C)OC2`, for which the composite z-score in [1] was -0.457; in [3], 0.186; in [4] it was -0.112; in assay [5], -0.302; in assay [6], -0.0462; in assay [7] it was -0.214. Besides, the composite z-score in assay [8] is -0.174; in assay [9], -0.136; in assay [10], -0.0869. For the same molecule, the z-score in assay [2] is -1.96.

As for `O=C1NC(=O)C2C1C=CC(C(O)c1ccco1)N2Nc1ccc(Cl)cc1Cl` (stereo not given), the composite z-score in [1] was 0.478; in [3], -0.39; in assay [4], 0.317; in assay [5], 0.381; in [6] it was -0.152; in assay [7] it was 0.111. Also, the values for the composite z-score in [8], in assay [9] and in assay [10] were -0.3, 0.478 and 0.396, respectively. This molecule had a z-score in assay [2] of -0.664.

The values are drawn from PubChem BioAssay.
